High-throughput results deposited in PubChem BioAssay by several laboratories.
M1 ag – agonists of M1 muscarinic receptor; CHO-M1 cells, Fluo-4 calcium fluorescence, agonist mode; hits give high values; B-score at 10 µM; actives 3% (n = 64,000); AID 626;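 active = fluorescence rise, raw or as B-score row- and column-corrected plate score, outside the 99.7% band of its plate's samples, either direction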
D1 mod – allosterically modulates the human D1 dopamine receptor; HEK293 D1, CRE-luciferase, dopamine EC30 potentiation; actives deviate in either direction; P21728; AID 641; actives 5.9% (n = 58,000); B-score at 10 µM;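 active = luminescence count or its row- and column-corrected plate score outside the 99.7% band of the plate's sample wells, on either side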
M1 antagonist – blocks the rat M1 muscarinic receptor response to acetylcholine | P08482 | CHO-M1 cells, Fluo-4 calcium, ACh EC80 antagonist mode; hits give low values | B-score at 10 µM | actives 3.4% (n = 64,000) | AID 628;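 active = calcium fluorescence response, raw or row-and-column corrected B-score, differing from the plate sample mean either way at a set confidence level, mostly lower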
WNV NS2B-NS3 inh – WNV NS2B-NS3 proteinase inhibition. actives 0.18% (n = 65,000). AID 577. z-score (concentration not given with the values). P06935. WNV NS2B-NS3 protease, fluorogenic substrate Ex360/Em465; hits give low values; in the data active = z-score below about -3
Target sequence (P06935 1371-1501 limits assumed): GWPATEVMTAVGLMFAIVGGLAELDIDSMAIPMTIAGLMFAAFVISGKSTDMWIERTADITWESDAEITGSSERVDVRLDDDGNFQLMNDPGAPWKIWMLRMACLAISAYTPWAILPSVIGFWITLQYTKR
Target sequence (P06935 1502-1679 limits assumed): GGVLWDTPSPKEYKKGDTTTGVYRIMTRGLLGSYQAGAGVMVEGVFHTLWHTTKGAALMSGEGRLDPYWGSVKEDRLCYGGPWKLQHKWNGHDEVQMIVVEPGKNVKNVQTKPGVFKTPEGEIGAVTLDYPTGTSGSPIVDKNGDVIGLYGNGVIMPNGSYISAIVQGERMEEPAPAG
mHtt clearance – mutant huntingtin protein clearance; HeLa Exon1htt(103Q)mCFP, aggregate imaging; zero = plate's median compound well; actives 0.42% (n = 47,000); inhibition, % at 1.5 µM;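 active = inhibition of aggregate fluorescence above about 70%, also judged a hit by eye on the cell image, limit read from the data, passing the limit was not always enough; inconclusive = no rule stated for this call; inactive = not judged a hit on image review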;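 note: cells exposed to compound for three days before fixation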
M1 agonist conf – confirmation of rat M1 muscarinic receptor agonists | fluorescence change (max-min) at 10 µM | actives 19% (n = 1,700) | CHO-M1 cells, Fluo-4 calcium fluorescence, agonist mode; actives lie on both sides | AID 1488 | shares compounds with M1 ag;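 active = fluorescence change differs from the solvent-only DMSO control mean at a set confidence level in both duplicate runs; inconclusive = differs from solvent-only control mean in just one of two runs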;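 note: an EC20 dose of acetylcholine follows compound addition during the same imaging run; raw fluorescence intensity difference in instrument units with no normalization to controls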
M4 ag counter – activates rat M4 receptor in counter-screen for M1 agonists | CHO M4/Gqi5 cells, Fluo-4 calcium fluorescence, agonist mode; actives lie on both sides | AID 1741 | shares compounds with M1 ag | actives 9% (n = 1,700) | fluorescence change (max-min) at 10 µM;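 active = fluorescence change differing from the plate's solvent-only control wells at 99.7% confidence in both duplicates, whether higher or lower; inconclusive = differs from solvent controls in only one of two duplicates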
Starred values were filed as active, the others as inactive. Rows were chosen to be rich in hits. Some 8.9% of all compounds tested hit in one or more screens of this group.

What do the screens show for `CSc1nc(-c2ccco2)cc(-c2ccccc2)c1C#N`?
M1 ag: 15*; D1 mod: 0.52; M1 antagonist: 0.1; WNV NS2B-NS3 inh: -0.5; mHtt clearance: -22; M1 agonist conf: inconclusive; M4 ag counter: inconclusive

What do the screens show for `O=C1c2ccccc2-c2onc3ccc(NCc4ccco4)c1c23`?
M1 ag: 183*; D1 mod: 2.1; M1 antagonist: -0.005; WNV NS2B-NS3 inh: -2.5; M1 agonist conf: 624*; M4 ag counter: 1149*

What do the screens show for `Oc1ccccc1C1Nc2cccc3cccc(c23)N1`?
M1 ag: 2.7*; D1 mod: -0.29; M1 antagonist: 0.034; WNV NS2B-NS3 inh: -1.9; mHtt clearance: -47; M1 agonist conf: inconclusive; M4 ag counter: -22

Results for COc1ccc(NC(=O)CSc2c(C)nn(-c3nnc(C)c(=O)[nH]3)c2C)cc1 ?
M1 ag: 0.31; D1 mod: -0.093; M1 antagonist: -0.46; WNV NS2B-NS3 inh: 0.06; mHtt clearance: 8

How did C=C(C)Cn1c(=O)c2c(nc3n2CCN3c2cccc(Cl)c2C)n(C)c1=O do in these assays?
M1 ag: 3*; D1 mod: -0.14; M1 antagonist: -1.6; WNV NS2B-NS3 inh: -0.16; M1 agonist conf: -12; M4 ag counter: -32

Results for Cc1c(C(=O)NCC2COc3ccccc3O2)oc2ccc(S(=O)(=O)N3CCOCC3)cc12 (stereo not given) ?
M1 ag: 16*; M1 antagonist: -2.4*; M1 agonist conf: -13; M4 ag counter: inconclusive

What do the screens show for `COCCNC(=O)C(c1ccco1)N(C(=O)Cn1nnc2ccccc21)c1cc(C)ccc1C` (stereo not given)?
M1 ag: 0.11; D1 mod: -1; M1 antagonist: -0.47; WNV NS2B-NS3 inh: -0.05; mHtt clearance: 6

What do the screens show for `COc1cccc2[nH]c3c(N4CCCCC4)ncnc3c12`?
M1 ag: 0.066; D1 mod: -0.31; M1 antagonist: -0.62; WNV NS2B-NS3 inh: -0.94

How did Cc1sc2nc(C(C)C)nc(SCC(=O)NCc3ccco3)c2c1C do in these assays?
M1 ag: 0.028; D1 mod: 0.96; M1 antagonist: -0.84; WNV NS2B-NS3 inh: -0.19

What do the screens show for `CCOc1ccccc1NC(=O)c1cccc(NC(=O)c2ccco2)c1`?
M1 ag: 5.6*; D1 mod: 0.73; M1 antagonist: -0.68; WNV NS2B-NS3 inh: 0.49; M1 agonist conf: 13; M4 ag counter: -24

What do the screens show for `CCOC(=O)c1ccc(CNC(=O)c2cc3cccc(OC)c3oc2=O)o1`?
M1 ag: -0.28; D1 mod: -0.39; M1 antagonist: -0.82; WNV NS2B-NS3 inh: 0.43

Results for Cc1sc2nc3ccc(N4CCCC4)nn3c(=O)c2c1C ?
M1 ag: 6.6*; M1 antagonist: -0.56; WNV NS2B-NS3 inh: -0.8; M1 agonist conf: -8.3; M4 ag counter: -46

How did CCN(CC)S(=O)(=O)c1ccc(S(=O)(=O)Nc2ccc(C(=O)N3CCCC3)cc2)cc1 do in these assays?
M1 ag: 2.2*; D1 mod: -0.023; M1 antagonist: 0.88; WNV NS2B-NS3 inh: -0.34; mHtt clearance: 28; M1 agonist conf: -9.5; M4 ag counter: -30

What do the screens show for `CS(=O)(=O)N1CCc2cc(S(=O)(=O)Nc3ccc4c(c3)OCCO4)ccc21`?
M1 ag: 1.8*; D1 mod: -1.2; M1 antagonist: -1.1; WNV NS2B-NS3 inh: -0.14; M1 agonist conf: 8.9; M4 ag counter: -23

What do the screens show for `Cc1cc(N2CCN(c3ccccc3)CC2)n2c(n1)nc1ccccc12`?
M1 ag: 7.5*; D1 mod: 0.36; M1 antagonist: -0.41; WNV NS2B-NS3 inh: -0.11; M1 agonist conf: -32*; M4 ag counter: -63

What do the screens show for `CSc1ccc(C2C(C#N)=C(N)Oc3c2ccc(=O)c2c(C)oc(C)c32)cc1` (stereo not given)?
M1 ag: 7.2*; D1 mod: 0.54; M1 antagonist: 0.55; WNV NS2B-NS3 inh: 0.09; mHtt clearance: -1; M1 agonist conf: 15; M4 ag counter: -18

What do the screens show for `Cc1cc(C(F)(F)F)nn1Cc1n[nH]c(=S)n1-c1cccc(Cl)c1`?
mHtt clearance: 15

What do the screens show for `c1ccc2c(N3CCCCC3)nc(N3CCCCC3)nc2c1`?
M1 ag: 0.0025; M1 antagonist: -1.1; WNV NS2B-NS3 inh: -0.58

What do the screens show for `CCCc1nnc(NC(=O)C2CCCO2)s1` (stereo not given)?
M1 ag: -0.3; D1 mod: -0.62; M1 antagonist: -0.11; WNV NS2B-NS3 inh: 0.6; mHtt clearance: 20

Results for COC(=O)c1c(NC(=O)CN2CCN(c3ccccc3)CC2)c2c(C)cccc2n1C ?
M1 ag: 4.5*; D1 mod: -0.1; M1 antagonist: 0.36; WNV NS2B-NS3 inh: 0.78; mHtt clearance: 5; M1 agonist conf: -25*; M4 ag counter: inconclusive

What do the screens show for `CCC1Oc2ccc(C)cc2N(CC(=O)N2CCN(c3ccc(F)cc3)CC2)C1=O` (stereo not given)?
M1 ag: 2.3*; D1 mod: -0.51; M1 antagonist: 0.57; WNV NS2B-NS3 inh: -0.38; M1 agonist conf: -11; M4 ag counter: inconclusive

What do the screens show for `O=c1c2ccccc2nnn1CSc1nnc2ccccn12`?
M1 ag: 0.22; D1 mod: -1; M1 antagonist: 0.88; WNV NS2B-NS3 inh: -0.92; mHtt clearance: -18

What do the screens show for `CC1CCCCN1C(=O)Cn1c(=O)n(C2CCCCC2)c(=O)c2ccccc21` (stereo not given)?
WNV NS2B-NS3 inh: 0.58; mHtt clearance: -56

What do the screens show for `Cc1ccc(S(=O)(=O)N2CCCCC2)cc1C(=O)Nc1ncn[nH]1`?
M1 ag: 0.092; M1 antagonist: -0.22; WNV NS2B-NS3 inh: 0.96

What do the screens show for `COc1ccc(-c2cc(-c3ccc(OC)cc3)c(C#N)c(SC)n2)cc1`?
mHtt clearance: 19

How did CCCCCn1c(CN2CCN(C(=O)OCC)CC2)nc2c1c(=O)[nH]c(=O)n2C do in these assays?
M1 ag: -0.05; D1 mod: -0.082; M1 antagonist: -0.6; WNV NS2B-NS3 inh: -0.0052; mHtt clearance: 30

What do the screens show for `O=C(COc1ccccc1)Nc1nnc(-c2ccc(Cl)s2)o1`?
M1 ag: 0.93; D1 mod: 0.0058; M1 antagonist: 1.1; WNV NS2B-NS3 inh: -0.27

What do the screens show for `O=C(O)CP(=O)(c1ccccc1)c1ccccc1`?
M1 ag: 0.41; D1 mod: -0.18; M1 antagonist: 0.2; WNV NS2B-NS3 inh: -0.05; mHtt clearance: -290

What do the screens show for `COc1ccc(S(=O)(=O)N(Cc2ccccc2)Cc2nc(-c3ccccc3)no2)cc1`?
M1 ag: 23*; D1 mod: -0.53; M1 antagonist: -0.74; WNV NS2B-NS3 inh: -0.34; mHtt clearance: 6; M1 agonist conf: 5.4; M4 ag counter: -41
